Screening data as filed in PubChem BioAssay.
TDP1 inh: qHTS Assay for Inhibitors of Tyrosyl-DNA Phosphodiesterase (TDP1). AID 485290, 2010. 350,000 tested, 0.28% active. Potency, µM (doses to about 130 µM), without a hit: at the highest dose activity change, negative = inhibition, actives largely listed as inhibitors. recombinant TDP1, AlphaScreen DNA substrate cleavage. Tyrosyl-DNA phosphodiesterase 1 (Homo sapiens), Q9NUW8; note: potency is the fitted concentration of half-maximal effect; nearly all actives have a fitted effect of over 40% in size
Target sequence (Q9NUW8 whole entry, looked up): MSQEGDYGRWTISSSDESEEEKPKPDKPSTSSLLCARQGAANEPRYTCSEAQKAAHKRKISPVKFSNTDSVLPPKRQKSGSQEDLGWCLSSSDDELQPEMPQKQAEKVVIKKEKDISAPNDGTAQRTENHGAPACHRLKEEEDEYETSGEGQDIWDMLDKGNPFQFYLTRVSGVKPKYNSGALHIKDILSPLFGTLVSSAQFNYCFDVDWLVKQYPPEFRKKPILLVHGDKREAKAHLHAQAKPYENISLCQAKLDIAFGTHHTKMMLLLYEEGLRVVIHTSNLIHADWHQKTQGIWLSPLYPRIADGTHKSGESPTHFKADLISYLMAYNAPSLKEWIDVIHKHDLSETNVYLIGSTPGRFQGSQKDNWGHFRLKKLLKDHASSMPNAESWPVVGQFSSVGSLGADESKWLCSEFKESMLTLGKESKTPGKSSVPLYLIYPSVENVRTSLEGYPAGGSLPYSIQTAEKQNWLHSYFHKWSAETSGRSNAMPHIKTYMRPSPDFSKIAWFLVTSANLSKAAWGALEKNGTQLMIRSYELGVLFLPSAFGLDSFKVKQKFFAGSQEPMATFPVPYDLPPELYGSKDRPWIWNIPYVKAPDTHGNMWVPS
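Tdp1 1 nM final; 15 min RT w/ cpd; substrate 15 nM, 5 min; beads 10 ug/ml, 10 min; AlphaScreen read. Neg ctrl: no enzyme.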
DT40 TDP1 no CPT: qHTS for Inhibitors of human tyrosyl-DNA phosphodiesterase 1 (TDP1): qHTS in cells in absence of CPT; DT40 Tdp1-/- hTDP1 cells, no CPT, ATP luminescence, 48 h; Potency, µM (highest dose often 46.2 µM), inactives show at the top dose activity change, negative = growth inhibition, hits mostly inhibitors; 420,000 tested, 15% active; AID 686978, 2013; note: potency is the fitted concentration of half-maximal effect; nearly all actives have a fitted effect of over 55% in size
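Stably hTDP1-transfected Tdp1-null chicken DT40 cells were treated with library compounds minus camptothecin and grown for at least 48 hr at 37 °C, after which cellular ATP was quantified by luminescence.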
TDP1 cell CPT: qHTS for Inhibitors of human tyrosyl-DNA phosphodiesterase 1 (TDP1): qHTS in cells in presence of CPT | chicken DT40 Tdp1-/-;hTDP1 cells + 20 nM CPT, ATP luminescence, 48 h | Potency, µM (titrated, usually from 46.2 µM), for the others: at the highest dose activity change, negative = growth inhibition, most hits filed as inhibitors | 420,000 tested, 12% active | AID 686979, 2013; note: potency is the fitted concentration of half-maximal effect; nearly all actives have a fitted effect of over 55% in size
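Chicken DT40 Tdp1-/- cells stably complemented with human TDP1 were seeded at 400 cells/well in medium containing 20 nM camptothecin, exposed to pin-transferred compounds, and grown at 37 °C for at least 48 hr. Viability was read as ATP luminescence.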
Giardia kill: Small Molecules that selectively kill Giardia lamblia: qHTS | Giardia lamblia trophozoite viability | activity change, % at 7.66 µM, hits read low | 340,000 tested, 0.15% active; in the data active = activity change below about -80%; inconclusive = between about -30% and that limit;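 note: parasites exposed to compound for two days anaerobically before the ATP read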
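Trophozoites 100 cells/well + cpd; 48 hrs, 37 deg C, anaerobic. ATPLite 1-Step added, 15-30 min RT, luminescence read (ATP-based viability).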
ELG1 repair inh: qHTS screen for small molecules that inhibit ELG1-dependent DNA repair in human embryonic kidney (HEK293T) cells expressing luciferase-tagged ELG1 | HEK293T ELG1-luciferase reporter, luminescence, 16 h; DNA damage induced by 5-fluorouridine | 330,000 tested, 2.3% active | Potency, µM (titrated, usually from 46.1 µM), inactives show at the highest dose activity change, negative = inhibition, most hits filed as inhibitors | AID 504467, 2011; note: potency is the fitted concentration of half-maximal effect; nearly all actives have a fitted effect of over 55% in size
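Reporter activity after DNA damage by 5-fluorouridine is monitored. Compound-treated cells incubate 16 hr at 37 °C, then ONE-Glo is added for 30 min before luminescence reading.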
IL-1B inflam inh: qHTS for Inhibitors of Inflammasome Signaling: IL-1-beta AlphaLISA Primary Screen; THP-1 LPS/ATP IL-1B secretion, AlphaLISA, 16 h; active compounds read low; activity change, % at 57.5 µM; 360,000 tested, 4.7% active; AID 743279, 2014; in the data active = activity change below about -50%; inconclusive = mostly about -30% to -49%
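Secreted IL-1B measured by AlphaLISA bead assay after 16 h compound exposure of THP-1 cells; compounds (final up to 57.5 uM) added 1 h before LPS (250 ng/mL) and ATP (1.25 mM) stimulation; lower signal means less secretion.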
* hit, by the source's call; i = inactive; ? = inconclusive; nt = no result shown; [ ] = another dose, or the depositor's remark. A selection: hits, their analogues and other compounds. The true share with any hit is near 19%. Unless noted, calls come from the whole dose curve; as a rule, active = well fitted curve in the direction sought with a large enough effect; inconclusive = small, poorly fitted or top-dose-only effect, or another doubt; inactive = no such curve, though single readings can be large; an effect the other way counts as inactive or inconclusive. % is set by controls: 0 for no effect and ±100 for the full control effect.

SMILES	TDP1 inh	DT40 TDP1 no CPT	TDP1 cell CPT	Giardia kill	ELG1 repair inh	IL-1B inflam inh
O=C(COC(=O)CC1SC(N2CCCC2)=NC1=O)Nc1ccc(Br)cc1 (stereo not given)	-10%	-12%	-2%	12	-5%	18
CN(C)CCCNC(=O)C[C@H]1C[C@H](C(=O)N2CCCCC2)[C@@]2(CCc3ccccc3)c3[nH]c4cc(-c5ccco5)ccc4c3CCN2C1=O	4%[56.1 µM]	?	?	-13	?	-8
CC(=O)Nc1ccc(S(=O)(=O)N2CCN=C2SCc2cccc(C)c2)cc1	3%[56.1 µM]	?	?	4	-23%	i
Cc1nc2ccccn2c1C(=O)N=Nc1c(O)n(CCC(C)C)c2ccccc12	3%	7.3µM*	7.3µM*	6	9.2µM*	16
COCCNc1ncnc2c1cnn2-c1cc(Cl)ccc1C	10%	?	-12%	nt	nt	nt
CSc1ccc(C(=O)C2CCCN(C(=O)c3ccc4c(c3)no[n+]4[O-])C2)cc1 (stereo not given)	nt	13µM*	?	3	21%	-67*
Cc1ccc2nc(-c3ccc(NC(=O)CN(c4ccccc4C)S(C)(=O)=O)cc3)sc2c1	5%	15µM*	21µM*	-19	?	-28
CCN(CC)CCn1c(NCc2cccc(OC)c2OC)nc2ccccc21	2%	?	?	9	0%	0
Cc1nc(NCc2ccco2)c2c(C)c(C)sc2n1	-6%	1.8µM*	2.1µM*	-1	9.2µM*	-77*
CCCCOCCCNC(=O)C[C@@H]1C[C@@]2(C(=O)OCC)CCC=C2N(Cc2ccc3c(c2)OCO3)C1=O	nt	16µM*	21µM*	nt	nt	-9
CC(C1CCCC(=O)C1)[N+](=O)[O-] (stereo not given)	-1%	nt	nt	nt	nt	nt
N#CCSc1nnc(-c2sc3ccccc3c2Cl)o1	3%	?	?	-15	?	-94*
COc1ccc(-c2cc(C(=O)NN3CCOCC3)c3ccccc3n2)cc1OC	1%	?	?	6	?	-21
O=C(N/N=C/c1cccs1)C1COc2ccccc2O1 (stereo not given)	8%	16µM*	?	-15	4%	20
Cc1ccc2cc(CN(Cc3cccs3)Cc3nnnn3CC3CCCO3)c(=O)[nH]c2c1 (stereo not given)	2%	?	?	-1	?	?
CCC1=C2CC[C@H]3C(=O)N(CC)C(=O)[C@H]3[C@H]2[C@@]2(C)C(=O)N(CC(=O)OC)C(=O)N2C1=O	-7%	nt	nt	nt	nt	nt
COc1cc(C(=O)N/N=C/c2cc([N+](=O)[O-])cs2)cc(OC)c1OC	-5%	1µM*	0.82µM*	-18	1%	22
O=c1c(-c2ccccc2)coc2c(CN3CCCCC3)c(O)ccc12	nt	-18%	-26%	4	-3%	-4
Cc1cc(=O)n(C2CCS(=O)(=O)C2)[nH]1 (stereo not given)	3%	8%	5%	3	0%	8
CC(/C=C/c1ccccc1)=N/NC(=O)c1cccc(Br)c1	-3%	23µM*	?	5	-6%	-29
COC(=O)/C(C#N)=C/c1c(N2CCN(c3ccccc3)CC2)nc2c(C)cccn2c1=O	nt	?	?	21	?	78
Cc1cc(O)ccc1N1C(=O)c2cccc3cc([N+](=O)[O-])cc(c23)C1=O	nt	?	?	?	-11%	17
COc1cccc(/C=N/NC(=O)CSc2ccccc2C)c1OC	3%	-15%	4%	-7	1%	18
CCc1ccc(C2c3[nH]c4ccccc4c3CCN2C(=O)CNC(N)=O)cc1 (stereo not given)	nt	-7%	-14%	13	2%	-57*
O=C(Nc1ccc(C(=O)N2CCCc3ccccc32)cc1)c1cccs1	nt	?	8%	-15	-13%	-80*
SMILES	TDP1 inh	DT40 TDP1 no CPT	TDP1 cell CPT	Giardia kill	ELG1 repair inh	IL-1B inflam inh
COc1ccc(OCC(=O)Nc2ccc(C)cc2)cc1	2%	-20%	4%	11	16%	-15
COC(=O)[C@@]1(Cc2ccc(OC)cc2)[C@H]2c3cc(C(=O)N(C)C)n(Cc4ccc(C)c(F)c4F)c3C[C@H]2CN1C(=O)c1ccccc1	18%	nt	nt	nt	nt	nt
CCC(=O)NC(c1ccco1)c1cc(Cl)c2cccnc2c1OC (stereo not given)	0%	nt	nt	-16	2%	nt
O=C(NNc1ccccc1[N+](=O)[O-])Nc1ccc(F)cc1	2%	-52%	?	-2	0%	-3
CNC(=O)C1CCN(c2nc3ccccc3nc2C(F)(F)F)CC1	3%	?	?	nt	nt	nt
O=C1NC(c2ccc(Br)cc2)Nc2ccccc21 (stereo not given)	nt	3.7µM*	6.5µM*	20	?	51
Cc1csc(NC(=O)CSc2nnc(CCNC(=O)c3cccs3)n2C)n1	2%	-5%	-6%	-3	6%	79
COc1cc(/C=C2/C(=O)ON=C2C)cc(Cl)c1O	nt	?	18µM*	12	15%	3
COc1ccc(-c2cc3c(=O)n(CC(=O)Nc4cccc(Cl)c4)nc(C)n3n2)cc1	0%	?	15µM*	-8	22%	4
CN(CC(=O)Nc1cc(C(F)(F)F)ccc1-n1cncn1)Cc1nc2ccccc2c(=O)[nH]1	nt	-23%	-29%	-8	nt	-12
Cc1ccccc1CNC(=O)c1ccc2c(c1)N(Cc1ccccc1)CCS2	1%	21µM*	?	nt	nt	nt
Cc1cccc(COCC(Cc2ccccc2)N2CCN(C(=O)c3cccc(Cl)c3)CCC2=O)c1 (stereo not given)	0%	18µM*	26µM*	4	?	-61*
CCn1c(C)c(C2=CCN(S(=O)(=O)c3ccccc3)CC2)c2ccccc21	7%	?	?	13	-8%	-8
COc1ccc(-c2nc(NC(C)=O)sc2-c2ccc(OC)cc2)cc1	6%	-27%	1%	-4	?	54
CCC(=O)N1COC[C@@H]1Cc1ccccc1	4%	-11%	0%	19	-5%	3
Cc1ccc(C23CC4CC(CC(C(=O)N5CCOCC5)(C4)C2)C3)cc1	0%	?	?	11	-19%	9
